# Test results: PubChem BioAssay (NCATS)
# Inconclusive results are not listed. Where a call stands in place of a potency, no number is given. Active and inactive are the calls of the source. The call rests on the fitted dose curve; in most records, active means well fitted curve in the direction sought with a large enough effect; inconclusive means small, poorly fitted or top-dose-only effect, or another doubt; inactive means no such curve, though single readings can be large; an effect the other way counts as inactive or inconclusive.
# Assays:
# [1] = biological target: Methanococcus maripaludis chaperonin (MmCpn) (UniProt Q6LX38); experiment: High-Throughput Screening for Modulators of Cytosolic Chaperonin Activity: MmCpn Primary Screen (AID 488978); conditions: Purified MmCpn ATPase activity, ADP HTRF detection, 10 min; series mostly up to 76.9 µM;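 further: 50 nM MmCpn enzyme hydrolysing 30 µM ATP at 37 °C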
# Summary of the method: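 ATPase activity of 50 nM MmCpn was assayed with 30 uM ATP, 10 minutes at 37C, after a 5 min compound preincubation at room temperature. ADP production was read as HTRF emission at 590 and 665 nm.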
# [2] = biological target: D(1A) dopamine receptor (Homo sapiens) (UniProt P21728); experiment: HTS Assay for Allosteric Agonists of the Human D1 Dopamine Receptor: Primary Screen for Agonists (AID 488981); conditions: Inducible HEK293 T-REx D1 cells, calcium-flux fluorescence, 180 s kinetic; series mostly up to 41.8 µM
# Summary of the method: (§1)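 Tetracycline-induced HEK293 Trex D1 cells with forced coupling to calcium, loaded with no-wash calcium dye; kinetic fluorescence read 180 s after compound addition for agonism, then a further 180 s after an EC20 dopamine challenge for potentiation.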
# [3] = biological target: D(1A) dopamine receptor (Homo sapiens) (UniProt P21728); experiment: HTS Assay for Allosteric Agonists of the Human D1 Dopamine Receptor: Primary Screen for Potentiators (AID 488982); conditions: HEK293 T-REx D1 inducible cells, calcium flux, kinetic fluorescence; series mostly up to 8.37 µM
# Summary of the method: as §1
# [4] = biological target: D(1A) dopamine receptor (Homo sapiens) (UniProt P21728); experiment: HTS Assay for Allosteric Agonists of the Human D1 Dopamine Receptor: Primary Screen for Antagonists (AID 488983); conditions: D1 receptor cell assay, antagonist mode, qHTS titration; series mostly up to 41.8 µM;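 further: calcium flux response to an EC80 dopamine challenge measured with no-wash dye; nearly all actives have a fitted effect of over 65% in size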; further: potency means the concentration at half of the fitted maximal effect
# Summary of the method: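 Screening of inducible HEK293 T-REx D1 cells: compound first, EC80 dopamine 180 s later, each phase read kinetically for calcium over 180 s.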
# [5] = Validation screen for small molecules that induce genotoxicity in human embryonic kidney (HEK293T) cells expressing luciferase-tagged ELG1 (AID 493106); conditions: luminescence; series mostly up to 46.1 µM
# Summary of the method: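 Reporter-gene quantitative HTS in HEK293T cells carrying luciferase-tagged ELG1, whose level climbs under genotoxic stress. Compound exposure lasts 16 hr at 37 °C before luciferase detection.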
# [6] = biological target: Thyrotropin receptor (Homo sapiens) (UniProt P16473); experiment: qHTS Assay for Antagonists of the Thyroid Stimulating Hormone Receptor (AID 488980); conditions: TSHR-expressing cells, cAMP antagonist read-out; series mostly up to 57.5 µM
# Summary of the method: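 Inhibition of cAMP raised by EC80 TSH (4 nM final) was read by HTRF, with lysate cAMP competing against cAMP-d2 for cryptate antibody after 30 min at room temperature. The cells were transfected HEK293 held in phosphodiesterase inhibitor RO 20-1724 at 70 uM.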
# [7] = biological target: ATPase family AAA domain-containing protein 5 (Homo sapiens) (UniProt Q96QE3); experiment: Validation screen for small molecules that inhibit ELG1-dependent DNA repair in human embryonic kidney (HEK293T) cells expressing luciferase-tagged ELG1 (AID 493107); conditions: HEK293T ELG1-luciferase level, luminescence, 5-fluorouridine co-treatment, 16 h; series mostly up to 46.1 µM; further: potency means the concentration at half of the fitted maximal effect; nearly all actives have a fitted effect of over 70% in size
# Summary of the method: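 Quantitative HTS in HEK293T cells carrying luciferase-tagged ELG1, stimulated with 5-fluorouridine alongside compound for 16 hr. Loss of luciferase signal marks inhibition of ELG1 response.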
# [8] = biological target: Tyrosyl-DNA phosphodiesterase 1 (Homo sapiens) (UniProt Q9NUW8); experiment: Confirmation Assay for Inhibitors of Tyrosyl-DNA Phosphodiesterase (TDP1) (AID 489007); conditions: recombinant human TDP1 enzymatic activity, dose-response; further: potency means the concentration at half of the fitted maximal effect; nearly all actives have a fitted effect of over 40% in size
# Summary of the method: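 Confirmation of primary-screen follow-ups in a qHTS format. Substrate cleavage by Tdp1 (1 nM) of a 3'-phosphotyrosine-FITC, 5'-biotin oligo (15 nM) was monitored as decreased AlphaScreen signal after a 5 min room-temperature reaction.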
# Sequence of D(1A) dopamine receptor (Homo sapiens) (P21728 whole entry, looked up): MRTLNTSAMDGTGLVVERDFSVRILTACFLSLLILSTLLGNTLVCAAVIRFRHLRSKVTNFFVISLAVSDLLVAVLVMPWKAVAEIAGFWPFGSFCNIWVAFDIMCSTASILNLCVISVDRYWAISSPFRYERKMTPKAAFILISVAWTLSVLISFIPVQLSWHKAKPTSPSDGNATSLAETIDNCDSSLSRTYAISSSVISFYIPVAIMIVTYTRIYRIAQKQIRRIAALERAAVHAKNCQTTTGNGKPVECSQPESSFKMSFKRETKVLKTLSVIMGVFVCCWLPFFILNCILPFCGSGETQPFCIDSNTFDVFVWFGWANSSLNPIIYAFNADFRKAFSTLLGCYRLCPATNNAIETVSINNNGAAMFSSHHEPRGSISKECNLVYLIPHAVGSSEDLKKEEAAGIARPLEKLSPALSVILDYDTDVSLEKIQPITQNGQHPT
# Sequence of Methanococcus maripaludis chaperonin (MmCpn) (Q6LX38 1-543): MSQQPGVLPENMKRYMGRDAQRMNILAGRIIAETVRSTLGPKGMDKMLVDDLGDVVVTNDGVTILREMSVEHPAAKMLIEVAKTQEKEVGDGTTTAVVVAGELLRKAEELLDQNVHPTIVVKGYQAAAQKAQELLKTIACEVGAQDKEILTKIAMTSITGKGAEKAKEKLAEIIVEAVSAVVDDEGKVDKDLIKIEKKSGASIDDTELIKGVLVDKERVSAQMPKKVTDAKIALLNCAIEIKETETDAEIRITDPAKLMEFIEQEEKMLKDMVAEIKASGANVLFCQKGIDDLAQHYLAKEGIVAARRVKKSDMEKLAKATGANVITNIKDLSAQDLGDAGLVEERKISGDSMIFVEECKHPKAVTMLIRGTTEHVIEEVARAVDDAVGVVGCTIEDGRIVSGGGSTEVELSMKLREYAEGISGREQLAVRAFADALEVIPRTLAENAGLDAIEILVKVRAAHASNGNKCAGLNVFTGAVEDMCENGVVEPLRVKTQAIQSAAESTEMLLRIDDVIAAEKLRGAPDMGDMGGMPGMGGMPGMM
# Sequence of Thyrotropin receptor (Homo sapiens) (P16473 whole entry, looked up): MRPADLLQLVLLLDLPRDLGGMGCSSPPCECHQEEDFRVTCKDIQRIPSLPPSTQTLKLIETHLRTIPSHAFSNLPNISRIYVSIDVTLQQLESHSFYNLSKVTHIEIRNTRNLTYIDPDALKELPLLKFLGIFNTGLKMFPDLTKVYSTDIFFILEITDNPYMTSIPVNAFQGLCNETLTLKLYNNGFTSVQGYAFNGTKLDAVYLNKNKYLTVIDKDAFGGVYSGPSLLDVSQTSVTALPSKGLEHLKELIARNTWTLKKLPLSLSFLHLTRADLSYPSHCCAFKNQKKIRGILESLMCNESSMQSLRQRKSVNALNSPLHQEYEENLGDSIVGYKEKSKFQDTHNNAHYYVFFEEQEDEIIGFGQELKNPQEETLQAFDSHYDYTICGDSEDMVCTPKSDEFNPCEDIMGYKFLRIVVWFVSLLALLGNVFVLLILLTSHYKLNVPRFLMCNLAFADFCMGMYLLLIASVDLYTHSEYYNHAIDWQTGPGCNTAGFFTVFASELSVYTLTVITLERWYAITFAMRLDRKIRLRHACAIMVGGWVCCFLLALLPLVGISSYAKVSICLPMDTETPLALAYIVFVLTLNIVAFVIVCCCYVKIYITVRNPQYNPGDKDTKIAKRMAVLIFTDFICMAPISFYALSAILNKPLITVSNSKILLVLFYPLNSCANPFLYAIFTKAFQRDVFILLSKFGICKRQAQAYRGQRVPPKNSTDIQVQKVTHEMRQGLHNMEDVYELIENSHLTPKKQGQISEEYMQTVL
# Sequence of Tyrosyl-DNA phosphodiesterase 1 (Homo sapiens) (Q9NUW8 whole entry, looked up): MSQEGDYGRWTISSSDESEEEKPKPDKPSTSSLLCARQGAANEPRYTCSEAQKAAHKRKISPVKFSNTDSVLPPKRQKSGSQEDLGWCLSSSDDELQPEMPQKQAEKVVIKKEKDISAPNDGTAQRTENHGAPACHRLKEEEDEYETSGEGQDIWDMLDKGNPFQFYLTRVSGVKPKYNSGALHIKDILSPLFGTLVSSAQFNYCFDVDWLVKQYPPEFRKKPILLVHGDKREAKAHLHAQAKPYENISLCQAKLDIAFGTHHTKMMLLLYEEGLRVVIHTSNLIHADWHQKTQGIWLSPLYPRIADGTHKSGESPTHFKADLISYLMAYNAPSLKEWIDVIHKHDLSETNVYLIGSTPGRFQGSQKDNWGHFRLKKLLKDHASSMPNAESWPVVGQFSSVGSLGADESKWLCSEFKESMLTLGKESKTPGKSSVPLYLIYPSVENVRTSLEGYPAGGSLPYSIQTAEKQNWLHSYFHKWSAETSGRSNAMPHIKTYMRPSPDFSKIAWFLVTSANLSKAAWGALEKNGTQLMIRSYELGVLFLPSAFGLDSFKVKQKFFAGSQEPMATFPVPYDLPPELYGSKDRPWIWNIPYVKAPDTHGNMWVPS
# Sequence of ATPase family AAA domain-containing protein 5 (Homo sapiens) (Q96QE3 whole entry, looked up, the tested form may be a part): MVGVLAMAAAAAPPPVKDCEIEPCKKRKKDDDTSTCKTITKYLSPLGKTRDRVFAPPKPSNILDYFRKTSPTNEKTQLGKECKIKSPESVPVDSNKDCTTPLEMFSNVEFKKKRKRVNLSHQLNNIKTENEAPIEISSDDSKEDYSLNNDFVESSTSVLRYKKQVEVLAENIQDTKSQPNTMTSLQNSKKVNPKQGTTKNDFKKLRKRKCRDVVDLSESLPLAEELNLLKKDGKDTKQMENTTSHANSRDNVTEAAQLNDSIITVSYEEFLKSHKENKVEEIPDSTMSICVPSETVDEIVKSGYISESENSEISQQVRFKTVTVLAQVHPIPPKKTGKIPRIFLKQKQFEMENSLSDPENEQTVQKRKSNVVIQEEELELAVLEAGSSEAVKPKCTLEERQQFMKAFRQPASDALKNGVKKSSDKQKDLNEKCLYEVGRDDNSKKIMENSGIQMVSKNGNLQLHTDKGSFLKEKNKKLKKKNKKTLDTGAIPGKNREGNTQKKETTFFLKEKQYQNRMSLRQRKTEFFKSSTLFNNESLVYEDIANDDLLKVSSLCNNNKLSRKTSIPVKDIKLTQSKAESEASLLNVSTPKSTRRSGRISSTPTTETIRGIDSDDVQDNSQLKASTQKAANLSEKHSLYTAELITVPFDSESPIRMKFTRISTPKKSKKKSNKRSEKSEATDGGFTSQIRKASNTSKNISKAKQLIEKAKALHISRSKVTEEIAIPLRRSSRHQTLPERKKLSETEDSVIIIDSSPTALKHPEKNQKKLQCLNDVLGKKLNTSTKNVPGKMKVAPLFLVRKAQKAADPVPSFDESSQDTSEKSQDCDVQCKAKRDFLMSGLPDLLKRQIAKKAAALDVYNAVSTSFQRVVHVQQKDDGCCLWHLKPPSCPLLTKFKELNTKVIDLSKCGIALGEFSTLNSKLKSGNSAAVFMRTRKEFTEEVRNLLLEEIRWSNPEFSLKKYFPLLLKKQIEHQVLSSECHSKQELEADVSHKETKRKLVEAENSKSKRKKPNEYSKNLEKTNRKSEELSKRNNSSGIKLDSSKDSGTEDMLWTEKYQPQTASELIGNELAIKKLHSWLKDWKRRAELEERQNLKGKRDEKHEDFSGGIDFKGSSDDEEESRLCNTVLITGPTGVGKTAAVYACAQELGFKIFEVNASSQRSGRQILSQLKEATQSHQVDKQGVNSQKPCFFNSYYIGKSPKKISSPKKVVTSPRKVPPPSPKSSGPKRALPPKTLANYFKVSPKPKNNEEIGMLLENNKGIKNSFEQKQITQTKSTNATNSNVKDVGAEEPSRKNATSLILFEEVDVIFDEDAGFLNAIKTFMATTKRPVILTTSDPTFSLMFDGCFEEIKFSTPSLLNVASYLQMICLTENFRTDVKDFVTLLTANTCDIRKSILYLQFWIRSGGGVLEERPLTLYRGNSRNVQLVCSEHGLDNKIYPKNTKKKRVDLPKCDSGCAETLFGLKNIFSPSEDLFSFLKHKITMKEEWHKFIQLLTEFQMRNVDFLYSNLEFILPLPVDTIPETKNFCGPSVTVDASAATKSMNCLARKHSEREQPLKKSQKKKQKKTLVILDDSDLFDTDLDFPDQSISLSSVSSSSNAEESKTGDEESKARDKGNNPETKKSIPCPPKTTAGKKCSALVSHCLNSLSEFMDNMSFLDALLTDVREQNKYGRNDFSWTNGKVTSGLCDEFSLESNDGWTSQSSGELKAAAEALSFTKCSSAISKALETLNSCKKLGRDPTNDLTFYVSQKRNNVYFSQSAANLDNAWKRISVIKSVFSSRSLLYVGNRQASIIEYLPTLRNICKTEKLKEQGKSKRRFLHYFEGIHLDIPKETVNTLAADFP
smiles,measurement,setting,value
N[C@@H](Cn1ccc(=O)[nH]c1=O)C(=O)O,outcome,[1],inactive
same,Potency,[2],inactive
same,Potency,[3],inactive
same,Potency,[4],inactive
same,Potency,[5],inactive
Ic1ccccc1CNC1C2CCN(CC2)C1C(c1ccccc1)c1ccccc1 (stereo not given),outcome,[1],inactive
same,outcome,[6],inactive
same,Potency,[5],inactive
same,Potency,[7],16.4 µM (active)
NCC(O)c1cc(O)c(O)cc1F (stereo not given),outcome,[1],inactive
same,outcome,[6],inactive
same,Potency,[3],inactive
same,Potency,[4],2.51 µM (active)
same,Potency,[5],inactive
CCCN1CCc2cc(O)cc3c2[C@H]1Cc1ccc(O)c(O)c1-3,outcome,[1],inactive
same,Potency,[2],inactive
same,Potency,[4],0.631 µM (active)
same,Potency,[5],inactive
C[N+]1(C)CCc2cc3c(cc2[C@H]1[C@@H]1OC(=O)c2c1ccc1c2OCO1)OCO3,outcome,[1],inactive
same,Potency,[2],inactive
same,Potency,[4],inactive
same,Potency,[5],inactive
COc1ccc2c(c1)[C@@]13CCCC[C@H]1[C@@H](C2)NCC3,outcome,[1],inactive
same,Potency,[2],inactive
same,Potency,[3],inactive
same,Potency,[4],inactive
same,Potency,[5],inactive
CN(N=O)c1cc(O)ccc1O,outcome,[1],inactive
same,Potency,[2],inactive
same,Potency,[3],inactive
same,Potency,[4],inactive
same,Potency,[5],inactive
CCCN1CCc2cccc3c2[C@H]1Cc1ccc(O)c(O)c1-3,Potency,[3],inactive
C[N+](C)(C)CC#CCN1CCCC1=O,Potency,[3],inactive
[O]=[Cr](=[O])([OH])[O][Cr](=[O])(=[O])[OH],Potency,[8],4.47 µM (active)
